Six1-Eya2 inh: qHTS Assay for Inhibitors of the Six1/Eya2 Interaction; Homeobox protein SIX1 (Homo sapiens) + Protein phosphatase EYA2 (Homo sapiens), …; AlphaScreen GST-Six1/His-Eya2 binding, biochemical; active compounds read low; activity change, % (concentration not given with the values); actives 0.56% (n = 360,000); AID 651725, 2012; in the data active = activity change below about -65%; inconclusive = mostly about -30% to -63%; also: % is scaled to controls: 0 for no effect and ±100 for the full control effect
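AlphaScreen luminescence read after one hour at 37 °C in darkness. Pin-transferred compounds met GST-Six1 and His-Eya2 protein (5X stock 250 nM/500 nM) plus glutathione donor and Ni-chelate acceptor beads (5X, 50 ug/mL).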
BAZ2B inh: qHTS Assay for Inhibitors of BAZ2B. Potency, µM (top dose mostly 114 µM), for inactives: at the top dose activity change, negative = inhibition, usual class: inhibitors. AlphaScreen BAZ2B-H3K14Ac peptide displacement. AID 504333, 2011. actives 4.4% (n = 360,000); also: potency is read from the fitted curve at half-maximal effect; % is scaled to controls: 0 for no effect and ±100 for the full control effect; nearly all actives have a fitted effect of over 60% in size
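BAZ2B 50 nM plus b-H3(5-23)K14Ac 50 nM, PBS pH 7.4/0.01% Tween-20, 30 min RT; compound added (max 110 uM), 30 min RT; streptavidin donor/Ni-chelate acceptor beads 10 ug/mL final, 20 min dark; AlphaScreen read.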
G9a block: qHTS Assay for Inhibitors of Histone Lysine Methyltransferase G9a. Histone-lysine N-methyltransferase EHMT2 (Homo sapiens), Q96KQ7. Potency, µM (titrated, usually from 102 µM), inactives show at the highest dose activity, negative = inhibition, most hits filed as inhibitors. G9a H3K9 monomethylation, AlphaScreen, 2 h. AID 504332, 2011. actives 8.8% (n = 350,000); also: potency is read from the fitted curve at half-maximal effect; % is scaled to controls: 0 for no effect and ±100 for the full control effect; nearly all actives have a fitted effect of over 75% in size
Target sequence (Q96KQ7 913-1193 limits assumed): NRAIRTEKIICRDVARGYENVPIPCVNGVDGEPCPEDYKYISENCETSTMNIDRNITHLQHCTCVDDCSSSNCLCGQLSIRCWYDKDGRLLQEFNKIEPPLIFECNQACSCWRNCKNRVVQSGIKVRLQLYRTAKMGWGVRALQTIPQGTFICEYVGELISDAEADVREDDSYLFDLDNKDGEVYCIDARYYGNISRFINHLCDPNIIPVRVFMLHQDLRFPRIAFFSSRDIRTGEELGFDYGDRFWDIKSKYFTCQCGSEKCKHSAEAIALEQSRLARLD
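Quantitative HTS format: methyltransferase activity on a biotin-tagged H3K9 peptide is measured by AlphaScreen, using a rabbit anti-monomethyl-H3K9 antibody with streptavidin donor and anti-IgG acceptor beads. Final levels are 20 nM enzyme, 500 nM peptide, 20 uM SAM; 2 h RT.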
JMJD2A Tudor inh: qHTS Assay for Inhibitors of JMJD2A-Tudor Domain | AlphaScreen JMJD2A-Tudor / H3K4me3 peptide binding | Lysine-specific demethylase 4A (Homo sapiens), O75164 | actives 4.4% (n = 390,000) | Potency, µM (series often up to 114 µM), for inactives: top-dose activity change, negative = inhibition, actives largely listed as inhibitors | AID 504339, 2011; also: potency is read from the fitted curve at half-maximal effect; % is scaled to controls: 0 for no effect and ±100 for the full control effect; nearly all actives have a fitted effect of over 50% in size
HP1b chromo inh: HTS for Inhibitors of HP1-beta Chromodomain Interactions with Methylated Histone Tails. actives 0.56% (n = 390,000). AlphaScreen HP1-beta / biotin-H3K9me3 peptide binding. AID 540317, 2011. Potency, µM (top dose mostly 114 µM), without a hit: at the highest dose activity change, negative = inhibition, most hits filed as inhibitors. Chromobox protein homolog 1 (Homo sapiens), P83916; also: potency is read from the fitted curve at half-maximal effect; nearly all actives have a fitted effect of over 70% in size
Target sequence (P83916 whole entry, looked up): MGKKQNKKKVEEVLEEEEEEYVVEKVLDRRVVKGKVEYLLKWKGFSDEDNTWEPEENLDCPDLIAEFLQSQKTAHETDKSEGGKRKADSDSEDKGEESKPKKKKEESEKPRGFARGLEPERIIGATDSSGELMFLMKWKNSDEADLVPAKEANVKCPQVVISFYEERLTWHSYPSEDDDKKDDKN
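Compound inhibition of the preformed complex between 50 nM HP1-beta and 50 nM biotinylated H3K9me3 peptide was read by AlphaScreen. Buffer was PBS pH 7.4 with 0.01% Tween-20. Incubations ran 30 min at room temperature, with 10 ug/mL donor/acceptor beads.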
CtBP-E1A inh: qHTS Assay for Inhibitors of the CtBP/E1A Interaction; activity change, % (no concentration beside the values); actives 0.49% (n = 340,000); AlphaScreen GST-E1A/His-CtBP binding, 1536-well; active compounds read low; in the data active = activity change below about -65%; inconclusive = mostly about -30% to -63%; also: % is scaled to controls: 0 for no effect and ±100 for the full control effect
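Steps: dispense buffer (Tris pH 8.0, NaCl 300 mM, TCEP 1 mM, BSA, Tween 20); add 5X protein mix (GST-E1A, His-CtBP, 125 nM each); pin 23 nL compound; 2 h at 37 °C, dark; add 5X beads (50 ug/mL); 1 h; read.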
* marks the source's active call; other numbers are inactive results; u = inconclusive; x = no result shown; [ ] = dose if it differs, or a comment. Hits are enriched below; roughly 10% of the tested compounds scored in any of these assays. Unless noted, calls follow the shape of the dose curve; as a rule, active = well fitted inhibition curve with a large enough effect; inconclusive = small, poorly fitted or top-dose-only effect; inactive = no such curve, though single readings can be large or run the other way.

SMILES	Six1-Eya2 inh	BAZ2B inh	G9a block	JMJD2A Tudor inh	HP1b chromo inh	CtBP-E1A inh
CCOc1ccc(C2C(C(=O)c3ccc(C)o3)=C(O)C(=O)N2CCN2CCOCC2)cc1OC (stereo unspecified)	5	u	18µM*	28µM*	39%	5
Cc1ccc(NC(=O)[C@H](NC(=O)[C@@H]2Cc3ccccc3CN2)c2ccccc2)c(C)c1	-3	-20%	x	-4%	43%	1
CC(=O)Nc1ccc(S(=O)(=O)N2CCCC(C(=O)N3CCN(c4ccccc4)CC3)C2)cc1 (stereo unspecified)	-2	-23%	u	-15%	29%	8
CN(C)c1ccc(C(c2nnnn2C(C)(C)C)N2CCN(C(=O)c3ccco3)CC2)cc1 (stereo unspecified)	0	-30%	10µM*	-28%	-16%	-2
COc1ccc(CC(=S)N2CCOCC2)cc1OC	6	6%[57.1 µM]	-22%[12.7 µM]	4%	48%	8
CC(=O)c1c(C)[nH]c(C(=O)NC2=NCCS2)c1C	-5	50µM*	13%[12.7 µM]	-7%[57.1 µM]	32%	-7
O=[N+]([O-])c1ccc(S(=O)(=O)CC(CN2CCCCC2)N2CCCCC2)cc1 (stereo unspecified)	-9	-22%	35µM*	-18%	12%	x
CC(=O)c1cccc(Nc2ccc(C#N)cc2)c1	1	x	x	x	x	3
CC(=O)NC(Cc1cccc(F)c1)C(=O)NC1CCN(C(=O)c2ccc(C)cc2)CC1 (stereo unspecified)	4	6%	-3%	-5%	41%	0
CO[C@@]1(NC(=O)Cc2cccs2)C(=O)N2C(C(=O)O)=C(COC(N)=O)CS[C@@H]21	2	50µM*	u	56µM*	14%	-22
O=C(CSc1nc2ccccc2s1)NC1CCCC1	-9	-23%	22µM*	-10%	5%	9
CCC(C)Sc1nc2c(c(=O)[nH]c(=O)n2C)n1Cc1ccccc1Cl (stereo unspecified)	-7	-14%	25µM*	1%	7%	1
CCCCc1ccc(NC(=O)c2cnccn2)cc1	-1	1%	17%[59 µM]	8%	54%	5
O=c1[nH]c(-c2ccccn2)nc2sc(-c3ccccc3)cc12	u	45µM*	8.9µM*	u	47%	0
O=C(Nc1ccc(Cl)c(S(=O)(=O)N2CCCCC2)c1)c1cccnc1	-3	-2%	-3%[12.7 µM]	-20%	24%	0
O=C(CSc1ccsc1[N+](=O)[O-])N1CCN(c2ccccn2)CC1	-5	u	45µM*	u	-20%	0
CCN(C(=O)CN1CCN(S(=O)(=O)c2ccccc2C(F)(F)F)CC1)c1c(N)n(Cc2ccccc2)c(=O)[nH]c1=O	11	-1%	13%	-16%	18%	0
O=C(NCC1CCCO1)c1ccc(-c2cccc(C(F)(F)F)c2)o1 (stereo unspecified)	4	-7%	22%	-19%	33%	-14
OC(CC#CCN1CCCCC1)(c1ccccc1)c1ccccc1	-8	-1%	-10%	-15%	30%	1
CCOC(=O)c1cc2c(ccn2C)n1CC(=O)N(Cc1ccccc1)c1ccccc1	-29	32µM*	28µM*	25µM*	-46%	u
CN(C(=S)NC(=O)c1ccc(F)cc1)C1CCCCC1	-4	-26%	16%	-24%	39%	-20
CCOc1ccc(C2C(C(=O)Nc3ccccc3)=C(C)N=c3s/c(=C/c4cccc(OCC(=O)O)c4)c(=O)n32)cc1 (stereo unspecified)	-19	u	50µM*	u	9%	-20
Cn1c(SCc2c(F)cccc2Cl)nc2c(c1=O)SCC2	-22	28µM*	-26%[59 µM]	u	-27%	-5
COc1ccc(-c2csc(Nc3cccnc3)n2)cc1OC	-10	-6%	50µM*	-16%[57.1 µM]	60%	-1
COc1cc(OCc2ccccc2)c(OC)c(OCc2ccccc2)c1	17	x	x	75%	118%	56
SMILES	Six1-Eya2 inh	BAZ2B inh	G9a block	JMJD2A Tudor inh	HP1b chromo inh	CtBP-E1A inh
Cc1cc(C)cc(NC(=O)c2cnn(-c3ccc(C)c(C)c3)c2C2CCNCC2)c1	x	-1%[57.1 µM]	u	-29%	-12%	x
CC(=O)c1ccc(-c2c(C3C4C=CCC(C)C4C(=O)N3Cc3ccccc3)ccc3ccccc23)cc1 (stereo unspecified)	x	x	x	-30%	23%	x
NC(c1ccccc1)c1csc(Nc2ccccn2)n1 (stereo unspecified)	-89*	x	x	x	x	-90*
CCCCN(Cc1cccs1)S(=O)(=O)c1cc(-c2cc(C)no2)ccc1C	x	16%	30%[59 µM]	26%	69%	x
COc1ccnc(CSC(N)=Nc2cccc(C(F)(F)F)c2)c1	-67*	35µM*	45µM*	20µM*	u	-7
COc1ccc(C(=O)c2coc3ccc(O)c(CN4CCCCC4)c23)cc1	-9	-3%	25µM*	-22%	49%	0
CC(C(=O)NCC1CCCO1)n1cc([N+](=O)[O-])cn1 (stereo unspecified)	6	-19%	-16%	-4%	42%	6
O=C(CSc1nc2ccccc2n1CC(=O)N1CCOCC1)N1CCCC1	6	-1%	-47%[59 µM]	-15%[57.1 µM]	18%	13
CCCCS(=O)(=O)Nc1ccc(C)cn1	-2	-2%	7.1µM*	-18%	u	5
O=C(NCCCN1CCOCC1)/C(=C/c1ccco1)NC(=O)c1ccccc1	-9	4%	u	-2%	25%	10
CC(C)CN1CCC(CN2CCNC(=O)C2=O)CC1	9	x	x	-26%	17%	4
CCOc1ccccc1NC(=O)C(=O)/C=C(\O)c1cc(OC)ccc1OC	0	9%	u	20µM*	-15%	1
Cc1ccc(-c2csc(N3CCN(c4ccc5nc(-c6ccncc6)n(CCN6CCCCC6)c5c4)CC3)n2)cc1	-13	u	35µM*	45µM*	u	-25
COc1cc(C2CC(=O)N(Cc3ccc(F)cc3)c3ccccc3S2)cc(OC)c1OC (stereo unspecified)	x	u	-27%[59 µM]	-17%	20%	x
CCN(CC)CCCC(C)NC(=O)c1c(NC(=O)c2ccccc2)sc2c1CCCC2 (stereo unspecified)	-3	-14%	79µM*	45µM*	-10%	-3

Source: PubChem BioAssay
